Test results reported in PubChem BioAssay (Tox21).
Results filed as inconclusive are left out. A number with no mark means an inactive call. The call rests on the fitted dose curve.

Assay: p53 small molecule agonists, cell-based qHTS assay: qHTS cell viability counter screen (AID 1963581); further: nearly all actives have a fitted effect of over 45% in size
Details: p53RE-bla HCT-116 viability, ATP luminescence, 16 h; series mostly up to 66 µM; activity change, negative = cytotoxicity: at the top concentration
Method in brief: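 HCT-116 p53RE-bla cells, 4,000/well, plated 5 h before compound pin transfer; 16 h at 37 C; bla substrate 2 h RT; then CellTiter-Glo, 30 min RT, luminescence.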
On the % scale 0 is the no-effect control and ±100 the full control effect.

First: O=c1[nH]c(=O)n([C@H]2C[C@H](O)[C@@H](CO)O2)cc1I
Second: C[N+]1(C)[C@@H]2CC(OC(=O)[C@H](CO)c3ccccc3)C[C@H]1[C@@H]1O[C@@H]12 (some centres not stated)
The “activity change, negative = cytotoxicity” value of the first is lower: -15.7% [at 30.3 µM] for the first, 5.13% [at 30.3 µM] for the second.

Compared with `CC[N+](CC)(CC)CCOc1cccc(OCC[N+](CC)(CC)CC)c1OCC[N+](CC)(CC)CC`, `Cc1cccc(C)c1OCC(C)N` (configuration not stated) is lower in “activity change, negative = cytotoxicity” value: 1.16% [at 30.3 µM] for the first, -0.643% [at 30.3 µM] for the second.

First: C[C@@H]1C[C@H]2[C@@H]3CCC4=CC(=O)C=C[C@]4(C)[C@@]3(F)[C@@H](O)C[C@]2(C)[C@H]1C(=O)CO
Second: CC[C@H]1OC(=O)[C@H](C)[C@@H](O[C@H]2C[C@@](C)(OC)[C@@H](O)[C@H](C)O2)[C@H](C)[C@@H](O[C@@H]2O[C@H](C)C[C@H](N(C)C)[C@H]2O)[C@](C)(O)C[C@@H](C)C(=O)[C@H](C)[C@@H](O)[C@]1(C)O
The “activity change, negative = cytotoxicity” value of the first is lower: 0.766% [at 30.3 µM] for the first, 8.06% [at 30.3 µM] for the second.

Compared with `CCOC(=O)OC(C)OC1=C(C(=O)Nc2ccccn2)N(C)S(=O)(=O)c2ccccc21` (configuration not stated), `CC1=NS(=O)(=O)c2cc(Cl)ccc2N1` is higher in “activity change, negative = cytotoxicity” value: -19.1% [at 30.3 µM] for the first, -11.8% [at 30.3 µM] for the second.

For `C[N+](C)(C)CC(O)CC(=O)[O-]` (configuration not stated), the “activity change, negative = cytotoxicity” value was -8.27% [at 30.3 µM].

Compared with `C[C@H]1C[C@H]2[C@@H]3CCC4=CC(=O)C=C[C@]4(C)[C@@]3(F)[C@@H](O)C[C@]2(C)[C@@]1(O)C(=O)COP(=O)(O)O`, `CC[C@H]1OC(=O)[C@H](C)[C@@H](O[C@H]2C[C@@](C)(OC)[C@@H](O)[C@H](C)O2)[C@H](C)[C@@H](O[C@@H]2O[C@H](C)C[C@H](N(C)C)[C@H]2O)[C@](C)(OC)C[C@@H](C)C(=O)[C@H](C)[C@@H](O)[C@]1(C)O` is lower in “activity change, negative = cytotoxicity” value: 16.9% for the first, 1.38% for the second.

With `CC(C)NCC(O)c1ccc(NS(C)(=O)=O)cc1` (configuration not stated) the “activity change, negative = cytotoxicity” value was 0%.
